Structures can show the parent of a compound that is named as a salt.
Tested on: HL-1
Test: relative cell viability (CellTiter-Glo) vs DMSO control (% of DMSO control); higher = more viable cells
Outline: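 Plating of HL-1 mouse atrial cardiomyocytes at 1000 cells per well in 384-well plates was done together with compounds at 40, 200, 1000 or 5000 nM in 0.01% DMSO. A day later the cells faced 48 h of 1% O2 and then 24 h of reoxygenation, or matching normoxia. Viability was measured via CellTiter-Glo luminescence and set relative to vehicle-treated control cells.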

[1] = oxygen condition: hypoxia 48 h (1% O2) + reoxygenation 24 h, 40 nM
[2] = oxygen condition: hypoxia 48 h (1% O2) + reoxygenation 24 h, 200 nM
[3] = oxygen condition: hypoxia 48 h (1% O2) + reoxygenation 24 h, 1000 nM
[4] = oxygen condition: hypoxia 48 h (1% O2) + reoxygenation 24 h, 5000 nM
[5] = oxygen condition: normoxia 72 h, 40 nM
[6] = oxygen condition: normoxia 72 h, 200 nM
[7] = oxygen condition: normoxia 72 h, 1000 nM
[8] = oxygen condition: normoxia 72 h, 5000 nM

Row | Compound | relative cell viability [1] | relative cell viability [2] | relative cell viability [3] | relative cell viability [4] | relative cell viability [5] | relative cell viability [6] | relative cell viability [7] | relative cell viability [8]
1 | CCCCCOC(=O)Nc1nc(=O)n([C@@H]2O[C@H](C)[C@@H](O)[C@H]2O)cc1F [Capecitabine] | 104 | 94.1 | 106 | 119 | 105 | 113 | 119 | 129
2 | CN1CCN(CCCN2c3ccccc3Sc3ccc(Cl)cc32)CC1 [Prochlorperazine Dimaleate] | 114 | 111 | 106 | 113 | 98.7 | 99.3 | 102 | 105
3 | CCN(CC)CCOC(=O)C1(C2CCCCC2)CCCCC1 [Dicyclomine HCl] | 94.1 | 95.7 | 97.1 | 100 | 92.4 | 101 | 97.2 | 105
4 | Nc1c2c(nc3ccccc13)CCCC2 [Tacrine HCl] | 91.7 | 89.5 | 81.2 | 20.3 | 94.1 | 82.5 | 70.4 | 26.4
5 | CN(C)CC/C=C1/c2ccccc2Sc2ccc(Cl)cc21 [Chlorprothixene] | 105 | 112 | 102 | 115 | 108 | 107 | 118 | 118
6 | O=C(Nc1c(Cl)cncc1Cl)c1ccc(OC(F)F)c(OCC2CC2)c1 [Roflumilast] | 101 | 82.1 | 92.9 | 99 | 90.6 | 84.6 | 93.7 | 93.6
7 | C[C@]12CCC3=C4CCC(=O)C=C4CC[C@H]3[C@@H]1CC[C@@]2(O)CC#N [Dienogest] | 103 | 104 | 106 | 103 | 105 | 102 | 107 | 107
8 | CCN(Cc1ccncc1)C(=O)C(CO)c1ccccc1 (stereo not drawn) [Tropicamide] | 102 | 99.4 | 101 | 107 | 99.4 | 102 | 101 | 104
9 | COc1ccc([C@@H]2Sc3ccccc3N(CCN(C)C)C(=O)[C@@H]2OC(C)=O)cc1 [Diltiazem HCl] | 104 | 105 | 106 | 114 | 105 | 108 | 109 | 113
10 | CC(C)NCC(O)COc1cccc2ccccc12 (stereo not drawn) [Propranolol HCl] | 99.8 | 109 | 103 | 109 | 107 | 100 | 92.5 | 106
11 | COc1ccc2c(c1OC)C(=O)O[C@@H]2[C@H]1c2c(cc3c(c2OC)OCO3)CCN1C [Noscapine HCl] | 97.5 | 98 | 99.1 | 103 | 94.9 | 106 | 104 | 109
12 | CC[C@H](C)C(=O)O[C@H]1C[C@H](O)C=C2C=C[C@H](C)[C@H](CC[C@@H](O)C[C@@H](O)CC(=O)O)[C@H]21 [Pravastatin sodium] | 99.1 | 94.4 | 84.7 | 19.8 | 96.8 | 95.9 | 70.7 | 6.81
13 | O=NN(CCCl)C(=O)NC1CCCCC1 [Lomustine] | 90.8 | 100 | 93.4 | 66.3 | 108 | 96.2 | 102 | 67
14 | CCCCCCCCOc1ccccc1C(=O)Nc1ccc(C(=O)OCC[N+](C)(CC)CC)cc1 [Otilonium Bromide] | 101 | 107 | 108 | 114 | 107 | 105 | 110 | 114
15 | Cc1cc(C)nc(NS(=O)(=O)c2ccc(N)cc2)n1 [Sulfamethazine] | 102 | 104 | 104 | 112 | 94.6 | 104 | 105 | 119
16 | CCC(C)(C)C(=O)O[C@H]1C[C@@H](C)C=C2C=C[C@H](C)[C@H](CC[C@@H]3C[C@@H](O)CC(=O)O3)[C@H]21 [Simvastatin] | 109 | 108 | 99.2 | 3.87 | 111 | 103 | 50.4 | 2.69
17 | C[C@]12CCC(=O)C=C1[C@@H]1C[C@@H]1[C@H]1[C@@H]3[C@@H]4C[C@@H]4[C@@]4(CCC(=O)O4)[C@@]3(C)CC[C@@H]12 [Drospirenone] | 104 | 104 | 109 | 105 | 103 | 112 | 100 | 104
18 | CN1[C@@H]2CC[C@H]1C[C@@H](OC(=O)c1c[nH]c3ccccc13)C2 [Tropisetron] | 99.6 | 103 | 100 | 104 | 98.7 | 101 | 104 | 66
19 | CNC[C@@H](O)c1ccc(O)c(O)c1 [L-Adrenaline] | 102 | 99.7 | 100 | 99.2 | 100 | 101 | 95.7 | 95.4
20 | COC(=O)C1=C(C)NC(C)=C(C(=O)OCC(C)C)C1c1ccccc1[N+](=O)[O-] (stereo not drawn) [Nisoldipine] | 106 | 104 | 107 | 110 | 99.2 | 110 | 116 | 111
21 | N=C(N)NC(=O)c1nc(Cl)c(N)nc1N [Amiloride hydrochloride] | 103 | 105 | 100 | 110 | 106 | 105 | 96.6 | 109

From the supplement of paper PMC8371130
